# Reference: the supplement of paper PMC12632987
# Biological target: UCHL1, P09936
# Test: median log2 fold change of GCK-ALFA target abundance (FLAG IP / Myc IP barcode read proportion) (log2 ratio); each designed protein is fused to an ALFA-tag nanobody in HEK293 cells to bring the named protein to FLAG-tagged glucokinase (GCK); Myc marks an untargeted standard; higher = target protein stabilised (more abundant)
# Details: target protein: 3xFLAG-MCP-GCK-ALFA reporter; HEK293 landing pad (RPLP)
# In short: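 Binders fused to an ALFA nanobody were recombined as a library into HEK293 landing-pad cells, which were induced with 2 μg mL^−1 doxycycline and then transfected to express a FLAG-tagged target and a Myc-tagged standard. After 48 h, circular RNA barcodes recovered by anti-FLAG and anti-Myc immunoprecipitation of lysates were reverse transcribed, amplified and sequenced. Each binder's target abundance is the median log2 ratio of FLAG to Myc barcode read proportions, from barcodes present at ≥10^−7 in both replicates, binders carrying ≥3 barcodes per replicate, a 10^−6 pseudocount and pooled replicates.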
# Chain of UCHL1, P09936 (P09936 whole entry, looked up, the tested form may be a part): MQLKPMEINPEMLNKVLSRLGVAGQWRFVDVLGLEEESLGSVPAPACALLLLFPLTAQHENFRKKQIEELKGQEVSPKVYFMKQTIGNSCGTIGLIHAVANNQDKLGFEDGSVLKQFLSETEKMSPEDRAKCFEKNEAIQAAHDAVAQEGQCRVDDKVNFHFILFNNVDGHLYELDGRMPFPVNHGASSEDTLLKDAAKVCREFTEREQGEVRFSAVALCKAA
row,Binder,median log2 fold change
1,uchl1_2_7564 (protein) KTIFIGVLVELIAEDEETGKVYRSRHTYIFTESAIDALVEQIKEDALAFKEQTGVPVRVRIHIVSTNEEVVKKLKEKLEEMAEELKKEGIEVEISYTVVK,-0.635
2,uchl1_2_7560 (protein) KTQFVGVRVDITSLNPETGEVFRARRTLIGTEDSLEAMLEEVRRLVLDFKEQYGGETRVEIRITVSTEETGERAKRLAEELKEELEKEGIEVEVEVEVAK,0.0724
3,uchl1_2_7566 (protein) ETVFVGVKVTLTSYDEKTGKTYKSTRTLIFTESSIDAAVEEIRELALSFREQVGVPVKVEIHIVSTREEVLERLKEKLEEMAEELKEEGIEVEISGEVVK,-0.335
4,uchl1_2_7567 (protein) KPVFIGVKLTLTSKDEKTGKTYKSTHTLIFTESAIDKLVEEIERLALEFQKATGVPVTANIEVYSTDKEVLEKLMKKLKEMAKRLAKEGIKVNIEGKLVE,-0.668
5,uchl1_2_7563 (protein) ETVFVGVLVTLTAENAETGETFRSRRTYIFTESAIDALVAEIERDALAFREQTGVPVTVDIHIVSTDEAVVRRLEAALRAMAERLAAHGITVNISSTVVR,-0.142
6,uchl1_2_7558 (protein) KSEFVGVKVTITAEDPETGKVYVAKRTFIGLASDIEKLVEEVKKLVLEFKADKKVPVKVKIEAVVSSEETAERLKKELEKMKKELAKEGIEVEITVKVVK,-0.285
7,uchl1_2_7559 (protein) KTKFVGVLVKVEAVDEKTGKVKKARRTFIGTEENIEKLVEEIEKYVLEFQKEHGKDVKVKIHGVVSDEETAEKLKKKLEEMKKRLEKEGIKVEIEVTVAK,-0.255
8,uchl1_2_7554 (protein) ETKFVGVLVEIESVNPETGKEYKSRRTLIGTASAIEKLAEEVLELVRTFKEKTKAPVKVKVTVYVSDEETAKKAEKEFKKLEEELKKEGVEVEVEVIVVK,-0.73
9,uchl1_2_7565 (protein) ETIFIGVLVTLTSRDEATGKVYRSRRTLIFTESAIDALVEEIKEDALAFKAQTGVPVTVNIHIVSTNEEVVEKLKKKLEEMAKELAKEGITVNISYTVVK,-0.661
10,uchl1_2_7569 (protein) KTVFVGVKVTLEAYDEKTGKRYRSRHTLIFTEDSIEALAKEIKELALDFQKDVGVPVTVNIEVYSTDEAVVKKTMAVLEKMAKELAKEGIKVNITGTVVK,-1.14
11,uchl1_2_7556 (protein) KTVFVGVAIDLTSTNPETGEVFRSRRTLIGTASAIEAMAEEVRELILRFREETGGPVEVRILVVSSDEAVARRLVALLEAMAAELAAEGVTVTVTRRVLK,-0.249
12,uchl1_2_7568 (protein) KTVFVGVKVTLTSENKETGKTYKSTHTLIFTESAIEKLVEEIERLALEFKDATGVPVKVDIEVYSTDEEVLKKLMKELKKMAERLKKEGIEVNITGTLVK,-0.4
13,uchl1_2_7570 (protein) KTVFVGVLVTLTSKDAKTGKTYKSRRTYIFTESSIEALAKEIKEDALAFQKDVGVPVTVDIKIYSTKEEVVKKTKAVLEKMAEELAKEGIKVNITGTVVK,-0.683
14,uchl1_2_7562 (protein) KPVFIGVLVTLTAEDKETGKTYRSRRTLIFTESAIEALAEEIKELALNFRDTVGVPVKVEIKVFSTDEAVVERTVAILEKMAEELAKEGIEVTITGEVVK,-1.04
15,uchl1_2_7555 (protein) ASQFVGVLVTITAKDEKTGKTYVSRRTLIGTAESIEKMVEEIKELVLRFKDITKAPVEVKIEVYVSTEETAERMEKELEKLKEELEKKGVKVEIEVHVVE,-0.856
16,uchl1_2_7557 (protein) KSEFVGVLVTITARDEETGEVKVARRTFIGLAEDIEKLVEEIKKLVLEFKAQYNVPVEVDIKAVVSSEETAEKLKKELEKMKKELEKEGITVNIEVEVVE,-0.214
